This is part of a sample that, as a whole, favours compounds with a hit. Of some 83,000 tested, about 20% had one in any assay.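 Cell lines were cultured in 96-well plates, exposed to a single compound concentration, and assessed for percent growth 48 hours later.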 Values without a mark were called inactive. Active and inactive are the calls of the source. How the source made its calls: active means growth percent below 10; inactive means the rest.
Each compound was assayed on COLO 205 colon (assay: NCI-60 one-dose screen, 48 h (100 = growth as untreated, 0 = no growth, -100 = all killed)). Conditions: 10 µM unless noted.

| SMILES | growth |
| --- | --- |
| CC(C)Cc1ccc(C(C)C(=O)NCc2ccc(Cn3c(=O)sn(-c4ccc(Cl)cc4)c3=O)cc2)cc1 (stereo not drawn) | 74% |
| COc1ccc(Cn2nc3c(c2-c2cc(OC)c(OC)c(OC)c2)-c2oncc2CC3)cc1 | 99.1% |
| Cc1ccc(C(c2c(O)c3cc(Br)ccc3[nH]c2=O)c2c(O)c3cc(Br)ccc3[nH]c2=O)cc1 | 111% |
| CN1CCN(Cc2ccc(NC(=O)c3cncc(C#Cc4cnccc4C(F)(F)F)c3)cc2C(F)(F)F)CC1 | 44.4% |
| COc1ccc(/C=C/c2n[nH]c3ccc(N4CCOC4=O)cc23)cc1 | -17.4% (active) |
| COc1cc2nnn3c4ncccc4c(N=O)c3c2cc1OC | 102% |
| Cc1cc2nc(-c3ccccc3)c(-c3ccccc3)nc2cc1C | 119% |
| Cc1ccc2[nH]c(=O)cc(-n3nncc3COc3ccc(C=O)cc3)c2c1 | 128% |
| CCCOc1nc(SCCC)nc2c1cnn2-c1ccccc1 | 103% |
| NC(=O)c1cccc(-c2ccccc2N2CCCCC2)c1 | 121% |
| COc1cc2ncnc(Nc3ccc(C(=O)/C=C/c4ccc(C(F)(F)F)cc4F)cc3)c2cc1OC | 160% |
| CC(=O)OCCCCCNc1ccccc1 | 107% |
| O=C(Nc1sc2c(c1C(=O)O)CCCC2)c1cccc(C(F)(F)F)c1 | 113% |
| CCN1C(=O)N(CC)C2NC(SC)=NC21 (stereo not drawn) | 103% |
| C/C(=C(/c1ccccc1)c1ccc(OCC(O)CN2CCOCC2)cc1)c1ccccc1 (stereo not drawn) | 69.4% |
| COc1ccc(C(=O)c2cc3c(N)c(C(=O)Nc4ccc(Br)cc4)sc3nc2C)cc1 | 85.9% |
| CCOC(=O)Oc1c(OC)cc(C(=O)O[C@@H]2C[C@@H]3CN4CCc5c([nH]c6cc(OC)ccc56)[C@H]4C[C@@H]3[C@H](C(=O)OC)[C@H]2OC)cc1OC | 88.9% |
| COc1ccc(-c2nc(N/N=C/c3ccco3)nc(N3CCOCC3)c2C#N)cc1 | 85.7% |
| CCC(=O)c1ccc(O)c(OC)c1 | 120% |

| SMILES | growth |
| --- | --- |
| COc1ccc(-c2nc(N=Nc3c(O)[nH]c4ccccc34)nc(N3CCOCC3)c2C#N)cc1 | 67.8% |
| CCCCCCCCCCCCCCCC(=O)OC[C@@]1(O)C[C@@]23CC[C@@H]4C(C)(C)[C@H](O)CC[C@@]4(C)[C@@H]2CC[C@H]1C3 | 115% |
| FC(F)(F)Oc1cccc(-c2cc(NCCCCCCNc3cc(-c4cccc(OC(F)(F)F)c4)nc4ccc(N5CCCC5)cc34)c3cc(N4CCCC4)ccc3n2)c1 | -51.9% (active) |
| COc1ccc(C2=C(c3ccccc3)c3ccc(OC(C)=O)cc3OC2(C)C)cc1 | 108% |
| Cc1c2c(cc[n+]1Cc1ccc(F)cc1)c1ccc(OCc3cccc(F)c3)cc1n2Cc1cccc(F)c1 | -91.1% (active) |
| CC1=CC2(C)/C=C(C)/C=C\CC(O)/C=C3/C=CC(=C4C(=O)OC2(CC1C)C4=O)OC3 (stereo not drawn) | -80.5% (active) |
| O=C1OC(=O)C2C1CC=CC2c1ccccc1 (stereo not drawn) | 93.7% |
| C=C(C)[C@H]1CC/C(C)=C/CC[C@]2(C)O[C@H]2CC/C(COC(=O)[C@@H](OC(C)=O)[C@H](NC(=O)c2ccccc2)c2ccccc2)=C\[C@@H]1O | 113% |
| O=C(O)c1cn(C2CC2)c2cc(N3CCN(C(=O)C[n+]4cccc5ccccc54)CC3)c(F)cc2c1=O | 34.5% |
| COc1ccc(Nn2c(SCC(=O)Nc3nc(-c4ccc(Cl)cc4)cs3)nc(C)c2C)cc1 | 77.5% |
| Cn1c2c(Cl)c(Cl)ccc2c2cc(N)[nH]c(=O)c21 | 92.1% |
| CC(=O)c1c[nH]c2ccc(-c3ccnc(Nc4ccc(NC(=O)c5cccc(F)c5)c(CN5CCOCC5)c4)n3)cc12 | -17.8% (active) |
| Clc1nc(Nc2ccccc2)nc(Nc2ccccc2)n1 | 108% |
| O=C1Nc2c(ccc(Cl)c2Cl)/C1=C/c1ccccn1 | 108% |
| Cc1ccc2nc3c(cc2c1)CSc1nnc(-c2ccc[nH]c2=S)n1N3 | 110% |
| CN1CCN(C(=O)[C@]2(C)CC[C@]3(C)CC[C@]4(C)C(=CC(=O)[C@@H]5[C@@]6(C)CCC(=O)NC(C)(C)[C@@H]6CC[C@]54C)[C@@H]3C2)CC1 | 110% |
| COc1ccc(-c2nn(Cc3ccccc3)c3c2-c2oncc2CC3)cc1OC | 136% |
| O=c1[nH]c2c(s1)CCCC2CN1CCCCC1 (stereo not drawn) | 98.4% |
| CC(C)(C)CC(C)(C)Nc1c(-c2ccc3c(c2)OCO3)nc2cnccn12 | 102% |

From PubChem BioAssay (NCI)
